Experimental data: PubChem BioAssay AID1159580 (chemical genetic matrix, 2015)
About 2,000 (36%) of roughly 5,500 compounds were called active. Roughly 18% stayed inconclusive and do not appear here. No stated cut-off is given here; in the data, active means normalized growth mostly below about 0.91 (no sharp cut-off); inconclusive means no clear call, values can overlap the other calls; inactive means mostly above about 0.92. This is one part of the list.

Assay: chemical genetic growth profiling, strain panel (AID 1159580);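 further: tested at 20 µM; growth read once vehicle control cultures reached saturation at 30 °C; 1 = growth at the plate median or of vehicle wells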
Settings: growth OD

Measured: normalized growth

O=[N+]([O-])O[C@H]1CO[C@H]2[C@@H]1OC[C@H]2O[N+](=O)[O-]
active: S. cerevisiae deletion strains, locus YOR231W, strain MKK1, stronger effect = lower value 0.837
inactive: S. cerevisiae deletion strains, locus YJR043C, strain POL32, stronger effect = lower value 1.02 | S. cerevisiae deletion strains, locus YJR066W, strain TOR1, stronger effect = lower value 0.946 | S. cerevisiae deletion strains, locus YKL009W, strain mrt4, stronger effect = lower value 1.03 | S. cerevisiae deletion strains, locus YKL068W, stronger effect = lower value 1.01 | S. cerevisiae deletion strains, locus YKL085W, strain MDH1 (second series), stronger effect = lower value 1.01 | S. cerevisiae deletion strains, locus YKL085W, strain MDH1, stronger effect = lower value 1.01 | S. cerevisiae deletion strains, locus YKL160W, strain elf1, stronger effect = lower value 0.98 | S. cerevisiae deletion strains, locus YKL190W, strain CNB1, stronger effect = lower value 1.02 | S. cerevisiae deletion strains, locus YKR001C, strain vps1, stronger effect = lower value 1.02 | S. cerevisiae deletion strains, locus YKR026C, strain gcn3, stronger effect = lower value 0.993 | S. cerevisiae deletion strains, locus YKR091W, strain srl3, stronger effect = lower value 0.993 | S. cerevisiae deletion strains, locus YLL001W, strain dnm1, stronger effect = lower value 0.971 | S. cerevisiae deletion strains, locus YLL026W, stronger effect = lower value 1 | S. cerevisiae deletion strains, locus YLL041C, strain sdh2, stronger effect = lower value 0.998 | S. cerevisiae deletion strains, locus YLR027C, strain aat2, stronger effect = lower value 1.01 | S. cerevisiae deletion strains, locus YLR039C, strain RIC1, stronger effect = lower value 1.05 | S. cerevisiae deletion strains, locus YLR058C, strain SHM2, stronger effect = lower value 1.01 | S. cerevisiae deletion strains, locus YLR102C, strain apc9, stronger effect = lower value 1.01 | S. cerevisiae deletion strains, locus YLR113W, strain HOG1, stronger effect = lower value 0.926 | S. cerevisiae deletion strains, locus YLR221C, strain rsa3, stronger effect = lower value 0.995 | S. cerevisiae deletion strains, locus YLR258W, strain gsy2, stronger effect = lower value 0.995 | S. cerevisiae deletion strains, locus YLR262C, strain YPT6 (second series), stronger effect = lower value 1 | S. cerevisiae deletion strains, locus YLR262C, strain YPT6, stronger effect = lower value 1.02 | S. cerevisiae deletion strains, locus YLR268W, strain sec22, stronger effect = lower value 1.04 | S. cerevisiae deletion strains, locus YLR320W, strain mms22, stronger effect = lower value 0.979 | S. cerevisiae deletion strains, locus YLR330W, strain CHS5, stronger effect = lower value 1.01 | S. cerevisiae deletion strains, locus YLR342W, strain FKS1 (second series), stronger effect = lower value 1.04 | S. cerevisiae deletion strains, locus YLR342W, strain FKS1, stronger effect = lower value 0.995 | S. cerevisiae deletion strains, locus YLR357W, strain rsc2, stronger effect = lower value 0.983 | S. cerevisiae deletion strains, locus YLR370C, strain arc18, stronger effect = lower value 0.992 | S. cerevisiae deletion strains, locus YLR371W, strain rom2, stronger effect = lower value 1 | S. cerevisiae deletion strains, locus YLR384C, strain iki3, stronger effect = lower value 0.981 | S. cerevisiae deletion strains, locus YLR418C, strain cdc73, stronger effect = lower value 1.09 | S. cerevisiae deletion strains, locus YML016C, strain PPZ1, stronger effect = lower value 1.01 | S. cerevisiae deletion strains, locus YML032C, strain rad52, stronger effect = lower value 1.03 | S. cerevisiae deletion strains, locus YML120C, strain ndi1, stronger effect = lower value 0.966 | S. cerevisiae deletion strains, locus YML124C, strain tub3, stronger effect = lower value 1.02 | S. cerevisiae deletion strains, locus YMR058W, strain fet3, stronger effect = lower value 1 | S. cerevisiae deletion strains, locus YMR078C, strain ctf18, stronger effect = lower value 1.02 | S. cerevisiae deletion strains, locus YMR125W, strain sto1, stronger effect = lower value 0.996 | S. cerevisiae deletion strains, locus YMR129W, stronger effect = lower value 0.988 | S. cerevisiae deletion strains, locus YMR205C, strain PFK2, stronger effect = lower value 0.963 | S. cerevisiae deletion strains, locus YMR223W, strain ubp8, stronger effect = lower value 1.05 | S. cerevisiae deletion strains, locus YMR231W, strain pep5, stronger effect = lower value 1 | S. cerevisiae deletion strains, locus YMR307W, strain GAS1, stronger effect = lower value 1.05 | S. cerevisiae deletion strains, locus YNL067W, strain RPL9B, stronger effect = lower value 1.01 | S. cerevisiae deletion strains, locus YNL071W, strain lat1, stronger effect = lower value 0.996 | S. cerevisiae deletion strains, locus YNL128W, strain TEP1, stronger effect = lower value 1.03 | S. cerevisiae deletion strains, locus YNL183C, strain NPR1, stronger effect = lower value 0.955 | S. cerevisiae deletion strains, locus YNL209W, strain ssb2, stronger effect = lower value 0.994 | S. cerevisiae deletion strains, locus YNL233W, strain BNI4, stronger effect = lower value 1.01 | S. cerevisiae deletion strains, locus YNL248C, strain rpa49, stronger effect = lower value 1.01 | S. cerevisiae deletion strains, locus YNL250W, strain rad50, stronger effect = lower value 1.05 | S. cerevisiae deletion strains, locus YNL271C, strain bni1, stronger effect = lower value 1.01 | S. cerevisiae deletion strains, locus YNL298W, strain CLA4, stronger effect = lower value 1.03 | S. cerevisiae deletion strains, locus YNL307C, strain MCK1, stronger effect = lower value 1.02 | S. cerevisiae deletion strains, locus YNL322C, strain KRE1 (second series), stronger effect = lower value 0.979 | S. cerevisiae deletion strains, locus YNR049C, strain mso1, stronger effect = lower value 0.981 | S. cerevisiae deletion strains, locus YNR052C, strain pop2, stronger effect = lower value 1.02 | S. cerevisiae deletion strains, locus YOL006C, strain TOP1, stronger effect = lower value 1.01 | S. cerevisiae deletion strains, locus YOL012C, strain htz1 1.04 | S. cerevisiae deletion strains, locus YOL147C, strain pex11, stronger effect = lower value 1.02 | S. cerevisiae deletion strains, locus YOR001W, strain rrp6, stronger effect = lower value 1.01 | S. cerevisiae deletion strains, locus YOR061W, strain CKA2, stronger effect = lower value 1.01 | S. cerevisiae deletion strains, locus YOR069W, strain VPS5, stronger effect = lower value 1.01 | S. cerevisiae deletion strains, locus YOR070C, strain gyp1, stronger effect = lower value 1 | S. cerevisiae deletion strains, locus YOR080W, strain dia2, stronger effect = lower value 0.994 | S. cerevisiae deletion strains, locus YOR083W, strain WHI5, stronger effect = lower value 0.977 | S. cerevisiae deletion strains, locus YOR106W, strain vam3, stronger effect = lower value 1 | S. cerevisiae deletion strains, locus YOR136W, strain idh2, stronger effect = lower value 1.02 | S. cerevisiae deletion strains, locus YOR144C, strain elg1, stronger effect = lower value 1.02 | S. cerevisiae deletion strains, locus YOR184W, strain ser1, stronger effect = lower value 1.03 | S. cerevisiae deletion strains, locus YOR265W, strain rbl2, stronger effect = lower value 0.994 | S. cerevisiae deletion strains, locus YOR270C, strain vph1, stronger effect = lower value 1.02 | S. cerevisiae deletion strains, locus YOR290C, strain snf2, stronger effect = lower value 0.939 | S. cerevisiae deletion strains, locus YOR316C, strain cot1, stronger effect = lower value 1.01 | S. cerevisiae deletion strains, locus YPL051W, strain arl3, stronger effect = lower value 0.985 | S. cerevisiae deletion strains, locus YPL078C, strain atp4, stronger effect = lower value 0.979 | S. cerevisiae deletion strains, locus YPL106C, strain sse1, stronger effect = lower value 0.949 | S. cerevisiae deletion strains, locus YPL240C, strain hsp82, stronger effect = lower value 1 | S. cerevisiae deletion strains, locus YPL256C, strain CLN2, stronger effect = lower value 0.938 | S. cerevisiae deletion strains, locus YPR119W, strain clb2, stronger effect = lower value 1.02 | S. cerevisiae deletion strains, locus YPR141C, strain kar3, stronger effect = lower value 1.02 | S. cerevisiae deletion strains, locus YPR163C, strain tif3, stronger effect = lower value 1.01 | S. cerevisiae deletion strains, locus YPR167C, strain met16, stronger effect = lower value 1.02 | S. cerevisiae deletion strains, strain wtn01, stronger effect = lower value 1.05 | S. cerevisiae strains, strain wild type, stronger effect = lower value 1.02
